Source: PubChem BioAssay AID449762 (Southern Research Specialized Biocontainment Screening …, 2010)
Out of some 330,000 compounds screened, about 1,900 (0.58%) were called active. About 4% were inconclusive and are not listed. No stated cut-off is given here; in the data, inconclusive means inhibition above about 70% without an active follow-up result; inactive means below that. Not all results are given here. Results with a measured potency or affinity are listed apart.

Test: M. tuberculosis growth inhibition, HTS (AID 449762);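 further: bacterial growth assessed after seven days of incubation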
Settings: M. tuberculosis H37Rv growth inhibition, 7H9 media; at 25 µM; active compounds read high
For `COc1ccc(CN2CCC(Oc3ccc(C(=O)NCc4ccccn4)cc3)CC2)c(F)c1`, the inhibition was -12.3% (inactive).
With `CCOc1ccc(NC(=O)NC2CCCc3ccccc32)cc1` (stereo not given) the inhibition was -11.3% (inactive).
In the case of `Cc1cc2c(N)cccc2nn1`, the inhibition is reported as -2.97% (inactive).
For `Cc1cnnc2ccc3c(no[n+]3[O-])c12`, the inhibition was 0.29% (inactive).
With `Cc1ccc(-n2c(CSc3nc(C)cc(C)n3)n[nH]c2=S)cc1` the inhibition was -6.43% (inactive).
For `N#Cc1c(N)nc2c(c1-c1ccc(Br)s1)CCCC2`, the inhibition was 0.77% (inactive).
In the case of `Cc1ccc(C)c(NC(=O)CN(C)C(=O)[C@@H](NC(N)=O)C(C)C)c1`, the inhibition is reported as 1.17% (inactive).
In the case of `OC[C@H]1O[C@@H](n2cnc3c(NC4CCCC4)ncnc32)[C@H](O)[C@@H]1O`, the inhibition is reported as -4.16% (inactive).
With `OCC1OC(n2cnc3c(NC4CCCC4)ncnc32)C(O)C1O` (stereo not given) the inhibition was -0.62% (inactive).
With `COc1cc(/C=C\C(=O)NCc2ccc3[nH]c(C)cc3c2)cc(OC)c1OC` the inhibition was -3.67% (inactive).
In the case of `O=C(Cn1cnc2c(nnn2-c2ccccc2)c1=O)N1CCC(Cc2ccccc2)CC1`, the inhibition is reported as -6.42% (inactive).
For `COc1ccc(-n2nnc3c(=O)n(CC(=O)N4CCC(Cc5ccccc5)CC4)cnc32)cc1`, the inhibition was -2.79% (inactive).
In the case of `CCc1ccc(C(=O)COC(=O)C(CCSC)NC(=O)C23CC4CC(CC(C4)C2)C3)cc1` (stereo not given), the inhibition is reported as 1.72% (inactive).
In the case of `CCCCNC(=S)N(C)/N=C/c1c(F)cccc1F`, the inhibition is reported as -1.55% (inactive).
For `CCCCNC(=S)N(C)/N=C/c1ccccc1F`, the inhibition was 7.41% (inactive).
For `CCCC[C@@H]1CN=C(N)N1CCc1cc(C(F)(F)F)cc(C(F)(F)F)c1`, the inhibition was 4.85% (inactive).
In the case of `FC(F)(F)c1cc(CCN2C(=S)NC[C@@H]2CC2CCCCC2)cc(C(F)(F)F)c1`, the inhibition is reported as -2.31% (inactive).
With `COc1ccccc1CC(=O)NC1CCCCCC1` the inhibition was -3.92% (inactive).
For `CC1CCCCC1NC(=O)Cn1c(CN2CCCCC2)nc2ccccc2c1=O` (stereo not given), the inhibition was 5.05% (inactive).
In the case of `COc1ccc(N2C(=O)CC(NNC(=O)c3cc(C)oc3C)C2=O)cc1` (stereo not given), the inhibition is reported as -4.63% (inactive).
For `O=C1C(=O)c2cccc3cccc1c23`, the inhibition was 3.34% (inactive).
For `NC1=CC(=O)c2cccc3cccc1c23`, the inhibition was -0.47% (inactive).
For `COc1cc2c(cc1NC(=O)COC(=O)CNS(=O)(=O)c1ccc(C)cc1)oc1ccccc12`, the inhibition was 20.6% (inactive).
In the case of `Cc1ccc(C)c(NC(=O)CCNS(=O)(=O)c2ccc3[nH]c(=O)oc3c2)c1`, the inhibition is reported as -1.71% (inactive).
In the case of `CC1(c2ccc(Cl)cc2)NC(=O)N(CC(=O)c2ccc3c(c2)OCO3)C1=O` (stereo not given), the inhibition is reported as -11.1% (inactive).
With `CC1(c2ccc(OC(F)F)cc2)NC(=O)N(CC(=O)Nc2ccc3c(c2)OCO3)C1=O` (stereo not given) the inhibition was 1.98% (inactive).
With `CCN(CC(=O)Nc1ccccc1C(=O)OC)S(=O)(=O)c1ccccc1` the inhibition was -8.58% (inactive).
In the case of `Cc1nc(-c2nnc(SCC(=O)Nc3cc(Cl)cc(Cl)c3)n2C)cs1`, the inhibition is reported as -8.27% (inactive).
With `CC1CCCCN1C(=O)C1CCN(S(=O)(=O)c2ccc(-n3cnnn3)cc2)CC1` (stereo not given) the inhibition was -3.02% (inactive).
With `COc1ccc(OC)c2[nH]c(=O)c(CCNC(=O)c3ccc(Br)o3)cc12` the inhibition was -4.84% (inactive).
For `Cc1cc(=O)oc2cc(OCC(=O)N3CCN(C(=O)C4COc5ccccc5O4)CC3)ccc12` (stereo not given), the inhibition was 5.34% (inactive).
For `Cc1cc(=O)oc2cc(OCC(=O)N3CCN(C(=O)C4COc5ccccc5O4)CC3)c(Cl)cc12` (stereo not given), the inhibition was 68.3% (inactive).
With `O=C(NCCN1CCOCC1)C1CCCN(S(=O)(=O)c2ccc(F)cc2)C1` (stereo not given) the inhibition was -1.03% (inactive).
For `CC(=O)C1=NOC(CNc2ncc(C(F)(F)F)cc2Cl)C1` (stereo not given), the inhibition was -4.07% (inactive).
In the case of `NNC(=O)C1=NOC(CNc2ncc(C(F)(F)F)cc2Cl)C1` (stereo not given), the inhibition is reported as -0.88% (inactive).
For `O=c1[nH]c2cc(Cl)ccc2n(CCNc2ncc(C(F)(F)F)cc2Cl)c1=O`, the inhibition was -0.44% (inactive).
In the case of `O=c1c2nncn2c2cc(C(F)(F)F)ccc2n1CCNc1ncc(C(F)(F)F)cc1Cl`, the inhibition is reported as -1.6% (inactive).
For `Cc1nnc(SCc2c(Cl)cccc2Cl)s1`, the inhibition was 7.37% (inactive).
With `O=C(C1CCCN(c2ncnc3c2nc2n3CCCCC2)C1)N1CCN(c2ccc(F)cc2)CC1` (stereo not given) the inhibition was 23.2% (inactive).
With `O=C(C1CCCN(c2ncnc3c2nc2n3CCCCC2)C1)N1CCN(c2ccccc2)CC1` (stereo not given) the inhibition was 6.98% (inactive).
In the case of `COc1cc2c(cc1NC(=O)Cc1ccc(C)cc1)oc1ccccc12`, the inhibition is reported as -1.99% (inactive).
For `CCOc1ccccc1/C=C(/NC(=O)c1ccccc1)C(=O)N1CCCCC1`, the inhibition was 4.77% (inactive).
For `CCOP(=O)(OCC)C(NC(=O)c1ccccc1)=C(Cl)Cl`, the inhibition was -0.5% (inactive).
In the case of `COc1ccc(/C(C)=N/N2CCCCC2)c(O)c1`, the inhibition is reported as 0.48% (inactive).
In the case of `Cc1nn(Cc2ccc(Cl)cc2Cl)c(C)c1NC(=O)Cn1nc([N+](=O)[O-])c(Cl)c1C`, the inhibition is reported as 5.47% (inactive).
In the case of `S=C(NCc1ccccc1)NCc1ccc2c(c1)OCO2`, the inhibition is reported as 13% (inactive).
With `S=C(NCc1ccc2c(c1)OCO2)NCc1ccc2c(c1)OCO2` the inhibition was 2.49% (inactive).
In the case of `CN1/C(=C\C(=O)COC(=O)c2ccc(O)c(O)c2)C(C)(C)c2ccccc21`, the inhibition is reported as 25% (inactive).
In the case of `Oc1ccc(CCNc2c3ccccc3nc3ccccc23)cc1O`, the inhibition is reported as -2.38% (inactive).
For `O=C(Nc1ccc2c(c1)OCO2)c1c(F)c(F)c(F)c(F)c1F`, the inhibition was 2.74% (inactive).
For `Cc1sc2ncnc(N3CCCCC3)c2c1C`, the inhibition was 5.45% (inactive).
In the case of `Cc1ccc(OCC(=O)NNC(=O)C2CCN(c3ncnc4sc(C)c(C)c34)CC2)cc1`, the inhibition is reported as 42% (inactive).
For `CSc1ccccc1NC(=O)CN1c2ccccc2CC1C` (stereo not given), the inhibition was 7.66% (inactive).
For `CCOC(=O)Cc1csc(NC(=O)COc2ccccc2OCC)n1`, the inhibition was -11.5% (inactive).
With `CCOC(=O)Cc1csc(NC(=O)CCSc2ccccc2)n1` the inhibition was 5.94% (inactive).
In the case of `COC(=O)c1ccc(CSc2ncnc3c2sc2nc(N4CCOCC4)c4c(c23)CCCC4)o1`, the inhibition is reported as -0.71% (inactive).
In the case of `COC(=O)CSc1ncnc2c1sc1nc(N3CCOCC3)c3c(c12)CCCC3`, the inhibition is reported as -2.32% (inactive).
In the case of `O=c1cnnc(Nc2ccc(Nc3ccccc3)cc2)[nH]1`, the inhibition is reported as 14% (inactive).
In the case of `CC(C)c1ccc(NC(=O)CCS(=O)(=O)c2cccc3nonc23)cc1`, the inhibition is reported as 6.08% (inactive).
For `O=C(C1CCC1)N1CCN(S(=O)(=O)c2ccc(F)cc2)CC1`, the inhibition was -11% (inactive).
For `CCOc1ccc(/C=C2/C(=N)N3OC(C)=CC3=NC2=O)cc1OC`, the inhibition was 2.41% (inactive).
In the case of `CN(CCO)c1cc(N2CCCCC2)c2nonc2c1[N+](=O)[O-]`, the inhibition is reported as -7.07% (inactive).
In the case of `CN(CCO)c1cc(N2CCC3(CC2)OCCO3)c2nonc2c1[N+](=O)[O-]`, the inhibition is reported as -10.9% (inactive).
In the case of `Cc1cc(C)cc(NC(=O)CCn2c(=S)[nH]c3ccccc3c2=O)c1`, the inhibition is reported as 3.81% (inactive).
In the case of `Cc1cccc(OCCCCNCc2ccccc2)c1`, the inhibition is reported as 0.71% (inactive).
With `Clc1ccc(Cl)c(OCCCCNCc2ccccc2)c1` the inhibition was 6.87% (inactive).
In the case of `COc1cc(Br)c(/C=C/c2ccc3cccc(O)c3n2)cc1OC`, the inhibition is reported as 15.4% (inactive).
With `COc1ccc(Br)cc1/C=C/c1ccc2cccc(O)c2n1` the inhibition was 69.8% (inactive).
In the case of `On1c(-c2ccc(Cl)cc2)nc2ccccc21`, the inhibition is reported as 67.2% (inactive).
With `COc1cc(CNn2nnnc2N)cc(Br)c1OCc1c(Cl)cccc1Cl` the inhibition was 0.85% (inactive).
For `Cc1ccc(N2CCN(S(=O)(=O)N3CCCCC3)CC2)cc1C`, the inhibition was -2.98% (inactive).
With `CCOC(=O)C1=C(C)NC(SCC(N)=O)=C(C#N)C1c1cccs1` (stereo not given) the inhibition was -3.02% (inactive).
In the case of `CCOC(=O)C1=C(C)NC(SCC(=O)Nc2cc(C)on2)=C(C#N)C1c1cccs1` (stereo not given), the inhibition is reported as -1.09% (inactive).
With `O=C(COC(=O)c1cc(=O)[nH]c2ccccc12)NC(=O)c1ccccc1` the inhibition was -1.53% (inactive).
With `COc1ccc(Nc2nc(CC(C)=O)ns2)cc1OC` the inhibition was -2.22% (inactive).
In the case of `O=C1CN(C(=O)CN2C(=O)NC(c3ccccc3)(c3ccccc3)C2=O)c2ccccc2N1`, the inhibition is reported as -4.74% (inactive).
For `CC(=O)N1CCN(C(=O)c2ccc(-c3cccc(C(F)(F)F)c3)o2)CC1`, the inhibition was -1.68% (inactive).
For `O=C(c1ccc(-c2cccc(C(F)(F)F)c2)o1)N1CCCCCCC1`, the inhibition was 4.53% (inactive).
With `CCCCS(=O)(=O)N1CCC(C(=O)Oc2ccccc2OC)CC1` the inhibition was 28.5% (inactive).
For `Cc1ccc(C(C(=O)Nc2ccc3c(c2)OCO3)N(C)C(=O)Cc2c[nH]c3ccccc23)cc1` (stereo not given), the inhibition was -1.34% (inactive).
For `C/C(=C\C(=S)Nc1ccccc1)Nc1ccccc1`, the inhibition was 3.81% (inactive).
In the case of `C/C(=C\C(=S)Nc1ccccc1)Nc1cccc2ccccc12`, the inhibition is reported as 64.1% (inactive).
With `O=C(CC1CCCCC1)NCCCN1CCOCC1` the inhibition was -0.7% (inactive).
In the case of `O=C(CSc1nc2[nH]c(=O)cc(O)c2s1)Nc1ccc(Br)cc1`, the inhibition is reported as -3.77% (inactive).
In the case of `CC(=O)N1CCc2cc(Br)cc(S(=O)(=O)NCC3CCCO3)c21` (stereo not given), the inhibition is reported as 0.13% (inactive).
In the case of `COc1cc2cc(C(=O)N(C)Cc3ccccc3)[nH]c2cc1OC`, the inhibition is reported as 6.88% (inactive).
For `COCCCn1c(SCc2ccc(OC)cc2)nc2cc(OC)c(OC)cc2c1=N`, the inhibition was -4.77% (inactive).
In the case of `COCCCn1c(SCc2ccccc2)nc2cc(OC)c(OC)cc2c1=N`, the inhibition is reported as -2.27% (inactive).
In the case of `O=C(CN1C(=O)NC2(CCCC2)C1=O)OCc1cccc(Br)c1`, the inhibition is reported as -6.4% (inactive).
For `O=C(NC1CCSc2ccccc21)c1ccccc1Cl` (stereo not given), the inhibition was 43.4% (inactive).
With `O=C(NC1CCSc2ccccc21)c1ccccc1F` (stereo not given) the inhibition was 12.7% (inactive).
With `COc1ccc(OCc2n[nH]c(=S)n2-c2ccc(C)cc2)cc1` the inhibition was 3.01% (inactive).
In the case of `Cc1cc(=O)[nH]c(N/N=C/c2c(C)nn(-c3ccc(F)cc3)c2Cl)n1`, the inhibition is reported as 0.52% (inactive).
In the case of `Oc1ccc(N=Nc2n[nH]c(-c3ccc(Br)cc3)n2)cc1`, the inhibition is reported as 4.79% (inactive).
With `Cc1ccc(-c2nc(N=Nc3ccc(O)cc3)n[nH]2)cc1` the inhibition was 4.83% (inactive).
